Assay results taken from the supplement of paper PMC6555819.

Key:
Assay in all cases: PBM binding z-score (relative to random genomic background probes); higher = stronger binding; sequences stand for … in GC…GCGATTGACAGCGTAGAATGAAGG
[1] = tested on: RARb homodimer (NR concentration 270 nM)
Method in brief: (§1)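 The probes on custom Agilent 4×180K protein-binding microarrays were double-stranded, with 34-nt variable regions bearing direct-repeat seeds, single-nucleotide variants, half-site ablations and random human genomic background sequences. Incubation lasted 1 h with ligand-free nuclear receptor dimers in PBS pH 7.4, 2% milk, 0.02% Triton X-100, 1 mM DTT, 0.2 mg/mL BSA and 0.4 mg/ml salmon testes DNA. Antibodies against each partner (one per run) detected bound dimers, and fluorescence scans were regression-normalized. Binding z-scores take the random background probes as reference.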

[2] = tested on: RARg:RXRa (NR concentration 270 nM, RXRa partner concentration 90 nM)
Method in brief: as §1

[3] = tested on: RARg homodimer (NR concentration 270 nM)
Method in brief: as §1

[4] = tested on: RXRa DBDmut IVT, anti-RXR (DBD mutation: RXRa K156A/R161A, NR concentration 90 nM)
Method in brief: as §1

[5] = tested on: RXRa homodimer (NR concentration 180 nM)
Method in brief: as §1

[6] = tested on: THRa:RXRa (NR concentration 90 nM, RXRa partner concentration 90 nM)
Method in brief: as §1

[7] = tested on: THRa homodimer (NR concentration 90 nM)
Method in brief: as §1

[8] = tested on: VDR:RXRa (NR concentration 270 nM, RXRa partner concentration 90 nM)
Method in brief: as §1

[9] = tested on: VDR homodimer (NR concentration 270 nM)
Method in brief: as §1

Q: How did the PBM binding z-score [1] turn out when CCGTCTGGGGCAAGGTTACCATAACGCACAGCCA was run?
A: The PBM binding z-score was 1.05.

Q: What about the PBM binding z-score [2] of the same sequence?
A: Its PBM binding z-score is 1.06.

Q: And the PBM binding z-score [3]?
A: Its PBM binding z-score is 1.13.

Q: What about the PBM binding z-score [4] of the same sequence?
A: The PBM binding z-score was -0.58.

Q: What about the PBM binding z-score [5] of the same sequence?
A: The PBM binding z-score was 0.988.

Q: And the PBM binding z-score [6]?
A: The PBM binding z-score was 1.15.

Q: What about the PBM binding z-score [7] of the same sequence?
A: The PBM binding z-score was 0.197.

Q: And the PBM binding z-score [8]?
A: The PBM binding z-score was 0.236.

Q: What about the PBM binding z-score [9] of the same sequence?
A: The PBM binding z-score was 0.0669.

Q: With TCTCGGAGGACACGAGGGTCAGAGCTTTCCAGAG as the sequence, how does the PBM binding z-score [1] read?
A: The PBM binding z-score was 2.81.

Q: What about the PBM binding z-score [2] of the same sequence?
A: The PBM binding z-score was 2.58.

Q: And the PBM binding z-score [3]?
A: The PBM binding z-score was 2.96.

Q: And the PBM binding z-score [4]?
A: The PBM binding z-score was 0.569.

Q: What about the PBM binding z-score [5] of the same sequence?
A: Its PBM binding z-score is 1.33.

Q: And the PBM binding z-score [6]?
A: The PBM binding z-score was 2.48.

Q: What about the PBM binding z-score [7] of the same sequence?
A: The PBM binding z-score was 0.409.

Q: What about the PBM binding z-score [8] of the same sequence?
A: The PBM binding z-score was 1.7.

Q: And the PBM binding z-score [9]?
A: Its PBM binding z-score is 0.685.

Q: How did the PBM binding z-score [1] turn out when TCTGCTAGGTCAGTTGGTCAGCTTACGAGCTGCC was run?
A: Its PBM binding z-score is 2.7.

Q: And the PBM binding z-score [2]?
A: The PBM binding z-score was 2.62.

Q: What about the PBM binding z-score [3] of the same sequence?
A: The PBM binding z-score was 3.97.

Q: And the PBM binding z-score [4]?
A: The PBM binding z-score was 0.621.

Q: And the PBM binding z-score [5]?
A: Its PBM binding z-score is 0.757.

Q: What about the PBM binding z-score [6] of the same sequence?
A: Its PBM binding z-score is 1.26.

Q: And the PBM binding z-score [7]?
A: The PBM binding z-score was 0.376.

Q: And the PBM binding z-score [8]?
A: Its PBM binding z-score is 0.0848.

Q: What about the PBM binding z-score [9] of the same sequence?
A: Its PBM binding z-score is -0.597.

Q: With TTAATGAGGTTATAAGATCAGGGAACGTTGCAAA as the sequence, how does the PBM binding z-score [1] read?
A: The PBM binding z-score was 0.668.

Q: And the PBM binding z-score [2]?
A: Its PBM binding z-score is 1.59.

Q: What about the PBM binding z-score [3] of the same sequence?
A: Its PBM binding z-score is 1.01.

Q: What about the PBM binding z-score [4] of the same sequence?
A: Its PBM binding z-score is 1.63.

Q: And the PBM binding z-score [5]?
A: Its PBM binding z-score is 2.13.

Q: What about the PBM binding z-score [6] of the same sequence?
A: Its PBM binding z-score is 2.04.

Q: What about the PBM binding z-score [7] of the same sequence?
A: The PBM binding z-score was 0.52.

Q: And the PBM binding z-score [8]?
A: Its PBM binding z-score is 1.27.

Q: What about the PBM binding z-score [9] of the same sequence?
A: The PBM binding z-score was 0.74.

Q: What does the source list for CCTACTGGGGCATAAGGTTACCATAAGCCAGCCC?
A: PBM binding z-score [1]: 1.86; PBM binding z-score [2]: 1.78; PBM binding z-score [3]: 1.29; PBM binding z-score [4]: -0.346; PBM binding z-score [5]: 1.17; PBM binding z-score [6]: 2.05; PBM binding z-score [7]: 0.894; PBM binding z-score [8]: 0.27; PBM binding z-score [9]: -0.339

Q: What does the source list for ACTAGCAGGCCAAGTTTGGGTCACCCAAACAAAG?
A: PBM binding z-score [1]: 2.48; PBM binding z-score [2]: 2.88; PBM binding z-score [3]: 2.18; PBM binding z-score [4]: -0.623; PBM binding z-score [5]: 1.45; PBM binding z-score [6]: 2.96; PBM binding z-score [7]: 1.36; PBM binding z-score [8]: 1.13; PBM binding z-score [9]: 0.196

Q: Which results are given for CCTCGGAGGACCGAAGGTCAGAGCTGTCCGCTTT?
A: PBM binding z-score [1]: 2.65; PBM binding z-score [2]: 2.03; PBM binding z-score [3]: 2.2; PBM binding z-score [4]: -0.585; PBM binding z-score [5]: 1.54; PBM binding z-score [6]: 1.62; PBM binding z-score [7]: -0.389; PBM binding z-score [8]: 0.565; PBM binding z-score [9]: 0.161

Q: With CCTACTGGGCCACGAAAGGTTATTGATTCAGTGA as the sequence, how does the PBM binding z-score [1] read?
A: The PBM binding z-score was 1.98.

Q: What about the PBM binding z-score [2] of the same sequence?
A: The PBM binding z-score was 1.1.

Q: What about the PBM binding z-score [3] of the same sequence?
A: Its PBM binding z-score is 1.08.

Q: And the PBM binding z-score [4]?
A: Its PBM binding z-score is -0.0139.

Q: What about the PBM binding z-score [5] of the same sequence?
A: The PBM binding z-score was 1.2.

Q: What about the PBM binding z-score [6] of the same sequence?
A: Its PBM binding z-score is 1.66.

Q: And the PBM binding z-score [7]?
A: Its PBM binding z-score is 0.302.

Q: What about the PBM binding z-score [8] of the same sequence?
A: Its PBM binding z-score is 0.818.

Q: And the PBM binding z-score [9]?
A: Its PBM binding z-score is 0.238.

Q: With CCTACTGGGCCAAACGTCATTGATTCCAATGCTC as the sequence, how does the PBM binding z-score [1] read?
A: Its PBM binding z-score is -0.184.

Q: What about the PBM binding z-score [2] of the same sequence?
A: Its PBM binding z-score is -0.00983.

Q: And the PBM binding z-score [3]?
A: Its PBM binding z-score is -0.146.

Q: And the PBM binding z-score [4]?
A: The PBM binding z-score was 0.278.

Q: And the PBM binding z-score [5]?
A: Its PBM binding z-score is 0.000676.

Q: What about the PBM binding z-score [6] of the same sequence?
A: Its PBM binding z-score is -0.343.

Q: And the PBM binding z-score [7]?
A: Its PBM binding z-score is -0.264.

Q: What about the PBM binding z-score [8] of the same sequence?
A: The PBM binding z-score was -0.204.

Q: What about the PBM binding z-score [9] of the same sequence?
A: Its PBM binding z-score is -0.254.

Q: For TCAGACAGGTGAAGGTAACTCACGTACGCAGTCG, which PBM binding z-score [1] is on record?
A: The PBM binding z-score was 0.616.

Q: What about the PBM binding z-score [2] of the same sequence?
A: Its PBM binding z-score is 0.706.

Q: What about the PBM binding z-score [3] of the same sequence?
A: The PBM binding z-score was 0.586.

Q: And the PBM binding z-score [4]?
A: The PBM binding z-score was 1.3.

Q: What about the PBM binding z-score [5] of the same sequence?
A: The PBM binding z-score was 0.939.

Q: What about the PBM binding z-score [6] of the same sequence?
A: The PBM binding z-score was 0.624.

Q: And the PBM binding z-score [7]?
A: Its PBM binding z-score is 0.0497.

Q: What about the PBM binding z-score [8] of the same sequence?
A: Its PBM binding z-score is 0.473.

Q: What about the PBM binding z-score [9] of the same sequence?
A: The PBM binding z-score was -0.22.

Q: What does the source list for ACCGAAAGGTCGAAGGTGAGTATACCCACCCGAA?
A: PBM binding z-score [1]: 2.51; PBM binding z-score [2]: 4.53; PBM binding z-score [3]: 4.2; PBM binding z-score [4]: 1.35; PBM binding z-score [5]: 5.27; PBM binding z-score [6]: 2.11; PBM binding z-score [7]: -0.114; PBM binding z-score [8]: 2.95; PBM binding z-score [9]: 0.383

Q: What does the source list for GCTATTGGTTGAAAGGGCAACCGAATGATTCTCG?
A: PBM binding z-score [1]: 1.94; PBM binding z-score [2]: 1.33; PBM binding z-score [3]: 1.27; PBM binding z-score [4]: 0.0979; PBM binding z-score [5]: 1.32; PBM binding z-score [6]: 0.466; PBM binding z-score [7]: -0.293; PBM binding z-score [8]: 0.563; PBM binding z-score [9]: 0.0908

Q: Which results are given for ATCTCTAGGTAAAAGTTCCGTGAATCCCGAGGAT?
A: PBM binding z-score [1]: -0.157; PBM binding z-score [2]: 0.0505; PBM binding z-score [3]: 0.279; PBM binding z-score [4]: 0.162; PBM binding z-score [5]: 0.162; PBM binding z-score [6]: 0.383; PBM binding z-score [7]: 0.302; PBM binding z-score [8]: -0.0559; PBM binding z-score [9]: 0.13

Q: Which results are given for GCTATTAGTTGAAAGGGCAACCGCATGATTCTCG?
A: PBM binding z-score [1]: 1.73; PBM binding z-score [2]: 1.4; PBM binding z-score [3]: 1.04; PBM binding z-score [4]: 0.935; PBM binding z-score [5]: 1.29; PBM binding z-score [6]: 0.332; PBM binding z-score [7]: -0.105; PBM binding z-score [8]: 0.504; PBM binding z-score [9]: 0.195

Q: Which PBM binding z-score [1] does the source give for ATACCAAGGAGATCGTGAGGTCGTTGATACTAAC here?
A: The PBM binding z-score was 0.696.

Q: What about the PBM binding z-score [2] of the same sequence?
A: Its PBM binding z-score is 0.264.

Q: And the PBM binding z-score [3]?
A: The PBM binding z-score was 0.458.

Q: What about the PBM binding z-score [4] of the same sequence?
A: Its PBM binding z-score is 0.394.

Q: And the PBM binding z-score [5]?
A: The PBM binding z-score was 0.833.

Q: And the PBM binding z-score [6]?
A: The PBM binding z-score was 2.37.

Q: And the PBM binding z-score [7]?
A: Its PBM binding z-score is 1.63.

Q: What about the PBM binding z-score [8] of the same sequence?
A: The PBM binding z-score was 1.44.

Q: And the PBM binding z-score [9]?
A: The PBM binding z-score was 3.26.

Q: CCTACTCGGCCAAGGTCATTGATCAGTCAAAGCA was tested. Which PBM binding z-score [1] did it give?
A: The PBM binding z-score was 3.33.

Q: What about the PBM binding z-score [2] of the same sequence?
A: The PBM binding z-score was 3.95.

Q: And the PBM binding z-score [3]?
A: The PBM binding z-score was 3.71.

Q: What about the PBM binding z-score [4] of the same sequence?
A: Its PBM binding z-score is 2.24.

Q: And the PBM binding z-score [5]?
A: Its PBM binding z-score is 3.6.

Q: What about the PBM binding z-score [6] of the same sequence?
A: Its PBM binding z-score is 3.36.

Q: And the PBM binding z-score [7]?
A: Its PBM binding z-score is 2.98.

Q: What about the PBM binding z-score [8] of the same sequence?
A: The PBM binding z-score was 3.51.

Q: And the PBM binding z-score [9]?
A: The PBM binding z-score was 3.83.
